Bioassay records (PubChem)
T cruzi growth-1 – T. cruzi intracellular proliferation inhibitors, primary screen, cell-based, beta-gal Tulahuen parasites, NIH3T3 host, luminescence. T. cruzi beta-gal in NIH3T3, GalScreen luminescence, 90 h. inhibition, % at 8.34 µM. 5.9% of 77,000 active. AID 624255, 2012;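 active = mean inhibition above about 93%, with at least 55% of replicates each passing it, limit read from the data, passing the limit was not always enough; inconclusive = only one of those two conditions holds; inactive = neither condition holds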
C diff HTS – C. difficile growth inhibitors, primary screen, HTS | Clostridium difficile clinical isolate growth, OD600, 24 h; active compounds read low | growth activity, negative = inhibition, % at 16 µg/mL (by protocol) | 0.25% of 86,000 active | AID 1259249, 2017;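 active = mean growth activity at or below -80% and every replicate also at or below -80%; inconclusive = mean at or below -80% but some replicate above -80%; inactive = mean growth activity above -80%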;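 note: 0% = DMSO wells and -100% = levofloxacin 16 µg/mL wells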
Pf Dd2 inh – P. falciparum Dd2 growth inhibitors, primary screen, SYBR Green fluorescence, single dose replicates | AID 1159554, 2015 | 72 h; active compounds read low | 2.3% of 94,000 active | activity change, % at 10 µM; in the data active = activity change below about -80%; inconclusive = no clear call, values can overlap the other calls
T cruzi growth-2 – T. cruzi intracellular proliferation inhibitors, confirmation, cell-based, NIH3T3 host, beta-gal parasite, luminescence, cherry-pick; AID 651739, 2012; inhibition, % at 8.35 µM; 72% of 5,600 active; T. cruzi beta-gal in NIH3T3, GalScreen luminescence, 90 h; shares compounds with T cruzi growth-1;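 active = mean replicate inhibition above about 95% and at least 55% of replicates individually reaching it, limit read from the data; inconclusive = only one of the two criteria is met; inactive = neither criterion is met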
T cruzi growth-3 – inhibitors of intracellular T. cruzi replication, confirmation, NIH3T3 host cells, beta-gal parasites, cherry-pick, set 2. shares compounds with T cruzi growth-1. T. cruzi beta-gal in NIH3T3, GalScreen luminescence, 90 h. inhibition, % at 2.09 µM. 21% of 5,600 active. AID 651740, 2012;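 active = mean inhibition above about 95%, with at least 55% of replicates also reaching it, limit read from the data; inconclusive = meets just one of the two conditions; inactive = meets neither condition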;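 note: plate controls were neutral control median for no effect and positive control median for full effect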
3T3 cytotox – cytotoxicity in mouse NIH/3T3 fibroblasts, confirmation, cytotoxicity control for T. cruzi proliferation inhibitor project, cell-based, cherry-pick, single point | shares compounds with T cruzi growth-1 | NIH/3T3 viability, CellTiter-Glo ATP luminescence, 90 h | cytotoxicity (signal decrease), % at 8.35 µM | 14% of 5,600 active | AID 651742, 2012;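 active = mean signal decrease across replicates above about 35% based on untreated-well scatter, with enough replicates individually passing, limit read from the data; inconclusive = no rule stated though some were filed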;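 note: 0% = median of neutral control wells and 100% = median of positive control wells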
3T3 cytotox 2 – NIH/3T3 fibroblast cytotoxicity, confirmation, cytotoxicity control, cell-based, cherry-pick, single point, set 2. shares compounds with T cruzi growth-1. NIH/3T3 viability, CellTiter-Glo ATP luminescence, 90 h. inhibition, % at 24.9 µM. 56% of 5,600 active;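 active = mean loss of cell viability signal at or above a set limit, and enough replicates individually reaching it; inconclusive = meets only the mean limit or only the replicate share; inactive = meets neither condition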;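 note: 0% = median of neutral control wells and 100% = median of positive control wells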
* hit, by the source's call; u = inconclusive; x = no result given. Only some compounds are listed: those with a hit (about 6.7% of all), similar ones and a draw of the others.

SMILES	T cruzi growth-1	C diff HTS	Pf Dd2 inh	T cruzi growth-2	T cruzi growth-3	3T3 cytotox	3T3 cytotox 2
C[C@@H]1CCCCO[C@@H](CN(C)Cc2ccc(Cl)c(Cl)c2)[C@@H](C)CN([C@@H](C)CO)C(=O)c2cc(NS(=O)(=O)c3cccs3)ccc2O1	u	9.8	-42.1	97.0*	71.3	-56.4	51.2*
C[C@@H]1CN([C@H](C)CO)C(=O)c2cc(NS(=O)(=O)c3cccs3)ccc2O[C@@H]1CN(C)Cc1ccc(-c2ccccc2)cc1	93.4*	13.7	-0.8	-4.1	-32.9	6.9	-11.0
CCC(=O)N1CCCCN2[C@H](CO)[C@H](c3ccc(-c4ccc(F)cc4)cc3)[C@H]2C1	93.1	3.5	-4.5	x	x	x	x
CNC(=O)C[C@@H]1CC[C@@H]2[C@H](COc3ccc(NC(=O)Nc4cc(C)cc(C)c4)cc3C(=O)N2C)O1	9.7	1.7	5.8	x	x	x	x
COc1ccc2c3c([nH]c2c1)[C@@H](CO)N(Cc1ccccc1F)CC31CN(C(=O)C2CCCC2)C1	x	-0.1	-78.2	x	x	x	x
CS(=O)(=O)N1[C@H](C#N)[C@H](c2ccc(C#Cc3cccc(F)c3)cc2)[C@H]1CO	u	-6.9	-30.1	u	83.4	-0.5	32.0*
O=C(C1CCCC1)N1CCCCN2[C@H](CO)[C@@H](c3ccc(C#CC4CC4)cc3)[C@H]2C1	109.1*	1.2	-9.7	107.5*	58.1	12.6	48.9*
C[C@H]1CN([C@@H](C)CO)S(=O)(=O)c2ccc(C#Cc3ccc(F)cc3)cc2O[C@H]1CN(C)S(=O)(=O)c1ccc(F)cc1	107.4*	3.6	-21.5	105.2*	u	7.6	0.5
CN1C(=O)c2cc(NC(=O)C3CC3)ccc2OC[C@@H]2O[C@@H](CC(=O)NCc3ccccc3F)CC[C@H]21	x	0.5	38.0	x	x	x	x
C/C=C/c1ccc([C@H]2[C@H]3CN(S(=O)(=O)c4cccs4)CCCCN3[C@H]2CO)cc1	106.2*	81.5	5.7	105.6*	61.5	8.1	61.5*
CCCN1C[C@H](C)[C@H](OC)CN(C)C(=O)c2cc(NC(=O)c3cccc(F)c3)ccc2OC[C@@H]1C	-88.9	-2.8	8.7	x	x	x	x
COc1ccc(NC(=O)N2CCCCN3[C@H](CO)[C@@H](c4ccc(-c5ccccc5F)cc4)[C@@H]3C2)cc1	65.5	32.7	2.4	x	x	x	x
O=C(Nc1ccccc1F)N1CCCCN2[C@H](CO)[C@@H](c3ccc(C#Cc4ccccc4)cc3)[C@@H]2C1	94.1	-2.4	-34.4	x	x	x	x
O=C(C1CCOCC1)N1C[C@H]2[C@@H](c3ccccc31)[C@H](CO)N2Cc1ccccc1	23.5	2.5	8.7	x	x	x	x
CC=Cc1ccc2n(c1=O)C[C@H]1[C@H](CO)[C@@H](C(=O)NCCC)[C@@H]2N1CC1CCOCC1 (mixture of isomers)	-12.2	-2.7	14.7	x	x	x	x
CO[C@H]1CN(C)C(=O)c2ccc(NC(=O)c3ccno3)cc2OC[C@@H](C)NC[C@@H]1C	42.9	x	48.6	x	x	x	x
Cc1noc(C)c1S(=O)(=O)Nc1ccc2c(c1)C(=O)N([C@@H](C)CO)C[C@@H](C)[C@@H](CN(C)Cc1ccc(C(=O)O)cc1)OCCCC[C@H](C)O2	-25.3	5.0	2.6	x	x	x	x
CNC[C@@H]1Oc2ccc(NC(=O)C3CC3)cc2C(=O)N([C@H](C)CO)C[C@H]1C	-66.8	-5.1	51.2	x	x	x	x
C[C@@H]1CCCCO[C@H](CN(C)Cc2ccccc2)[C@H](C)CN([C@@H](C)CO)C(=O)c2cc(NC(=O)c3ccncc3)ccc2O1	84.1	-5.5	-14.1	x	x	x	x
O=c1n(-c2ccccc2)c(=O)n2n1CC(COc1ccccc1)=C1[C@@H](CCc3ccccc3)OB(O)C[C@@H]12	x	-1.3	x	x	x	x	x
C[C@H](CO)N1C[C@H](C)[C@H](CN(C)S(=O)(=O)c2cn(C)cn2)Oc2cc(C#Cc3ccc(F)cc3)ccc2S1(=O)=O	117.4	3.4	-56.9	x	x	x	x
COc1ccc(S(=O)(=O)N2CCCCN3[C@H](C2)[C@@H](c2ccc(C#CC4CC4)cc2)[C@@H]3CO)cc1	106.8*	30.1	14.8	99.6*	107.6*	37.8*	76.7*
C[C@@H]1CCCCO[C@H](CN(C)S(=O)(=O)c2ccc(F)cc2)[C@@H](C)CN([C@H](C)CO)C(=O)c2cc(NC(=O)C3CCCCC3)ccc2O1	25.4	-9.0	-47.7	x	x	x	x
O=C(C[C@H]1CC[C@H]2[C@@H](COC[C@H](O)CN2C(=O)Nc2cc(Cl)cc(Cl)c2)O1)N1CCCCC1	99.4*	x	-12.7	109.0*	39.2	11.4	19.6
O=C([C@H]1[C@H](CO)[C@H]2Cn3c(ccc(-c4ccncc4)c3=O)[C@H]2N1CCC(F)(F)F)N1CCOCC1	-14.3	0.9	6.9	x	x	x	x
SMILES	T cruzi growth-1	C diff HTS	Pf Dd2 inh	T cruzi growth-2	T cruzi growth-3	3T3 cytotox	3T3 cytotox 2
CO[C@@H](CN(C)C(=O)c1ccc2c(c1)OCO2)[C@@H](C)CN([C@H](C)CO)S(=O)(=O)c1ccc(C)cc1	0.2	x	-3.8	x	x	x	x
O=C(NCC[C@H]1CC[C@@H](NC(=O)C2CCC2)[C@H](CO)O1)c1cnccn1	184.5*	-2.6	-5.6	56.3	4.7	-7.1	10.2
C[C@@H]1CCCCO[C@@H](CN(C)Cc2ccc3c(c2)OCO3)[C@H](C)CN([C@H](C)CO)C(=O)c2cc(NC(=O)c3ccccc3)ccc2O1	x	-6.3	-70.9	x	x	x	x
COc1ccc(CN2C[C@@H](C)[C@H](OC)CN(C)C(=O)c3ccc(NC(=O)c4nc5ccccc5s4)cc3OC[C@@H]2C)cc1	101.8*	4.8	-69.8	114.7*	78.9	-3.0	-38.0
COc1cccc(S(=O)(=O)N(C)C[C@@H]2Oc3cc(Br)ccc3S(=O)(=O)N([C@@H](C)CO)C[C@@H]2C)c1	x	7.4	-56.3	x	x	x	x
O=C(C1CC1)N1CC[C@@H]2[C@@H](CO)Nc3ccc(-c4cccc(F)c4)cc3[C@@H]21	109.2*	-21.6	-5.2	100.8*	83.1	-0.8	26.4*
C[C@H]1CN([C@@H](C)CO)C(=O)c2cc(NC(=O)Nc3ccc(F)cc3)ccc2O[C@@H]1CN(C)C(=O)Nc1ccc(F)cc1	-10.2	1.1	24.6	x	x	x	x
COc1ccc(NC(=O)N(C)C[C@@H]2OCCCC[C@H](C)Oc3ccc(NC(=O)Nc4ccc(C(F)(F)F)cc4)cc3C(=O)N([C@@H](C)CO)C[C@H]2C)cc1	97.3*	10.7	62.3	110.8*	u	-20.8	u
